Screening results from PubChem.
Shown are actives, neighbours in structure and some others; about 19% of the full set was active somewhere.
HepG2 tox – counter-screen for TGF-b inhibitors: cytotoxicity in HepG2 cells | Potency, µM (doses to about 46.1 µM), usual class: cytotoxic | 410,000 compounds, 0.76% hits | AID 588856 | HepG2 CAGA-GFP viability, ATP luminescence, 18 h
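HepG2 CAGA-GFP cells (1000/well, DMEM with 1% FBS) received compound, then TGF-beta at 500 pg/mL final, and were incubated 18 hours at 37 degrees C. Viability was read by CellTiter-Glo luminescence. Media-only wells were set as complete cell-killing and DMSO as no toxicity.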
S-ASM inh – blocks human secretory acid sphingomyelinase | P17405 | placental ASM, HMU-PC fluorogenic substrate, 60 min | Potency, µM (highest dose often 57.5 µM), hits mostly inhibitors | 340,000 compounds, 0.006% hits
Target sequence (P17405 47-631 limits assumed): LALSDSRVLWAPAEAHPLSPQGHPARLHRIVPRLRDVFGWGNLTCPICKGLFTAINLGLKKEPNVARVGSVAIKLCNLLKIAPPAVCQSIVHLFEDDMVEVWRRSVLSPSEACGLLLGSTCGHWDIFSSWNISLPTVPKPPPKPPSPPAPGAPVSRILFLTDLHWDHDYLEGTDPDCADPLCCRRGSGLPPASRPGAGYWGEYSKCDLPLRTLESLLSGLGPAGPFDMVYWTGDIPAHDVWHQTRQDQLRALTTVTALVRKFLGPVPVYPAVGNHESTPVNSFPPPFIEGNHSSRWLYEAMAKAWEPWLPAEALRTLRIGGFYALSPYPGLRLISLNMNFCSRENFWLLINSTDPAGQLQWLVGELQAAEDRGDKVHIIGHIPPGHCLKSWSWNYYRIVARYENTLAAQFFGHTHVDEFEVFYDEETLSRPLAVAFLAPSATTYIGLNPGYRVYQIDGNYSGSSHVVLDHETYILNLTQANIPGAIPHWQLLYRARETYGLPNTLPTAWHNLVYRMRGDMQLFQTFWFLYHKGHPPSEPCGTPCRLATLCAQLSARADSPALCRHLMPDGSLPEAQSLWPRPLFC
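Steps: dispense placental human ASM, pin compound, wait 10 min at room temperature, add HMU-PC0 substrate at 9 uM final, incubate 60 min at 37 °C, add stop solution raising pH to 10, read fluorescence.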
TDP1 cell CPT – growth inhibition of DT40 Tdp1-/-;hTDP1 cells with camptothecin (screen for TDP1 inhibitors) | chicken DT40 Tdp1-/-;hTDP1 cells + 20 nM CPT, ATP luminescence, 48 h | Potency, µM (top dose mostly 46.2 µM), most hits filed as inhibitors | 420,000 compounds, 12% hits | AID 686979; further: nearly all actives have a fitted effect of over 55% in size
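Chicken DT40 Tdp1-/- cells stably complemented with human TDP1 were seeded at 400 cells/well in medium containing 20 nM camptothecin, exposed to pin-transferred compounds, and grown at 37 °C for at least 48 hr. Viability was read as ATP luminescence.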
DT40 TDP1 no CPT – qHTS for Inhibitors of human tyrosyl-DNA phosphodiesterase 1 (TDP1): qHTS in cells in absence of CPT; AID 686978, 2013; DT40 Tdp1-/- hTDP1 cells, no CPT, ATP luminescence, 48 h; Potency, µM (series often up to 46.2 µM), most hits filed as inhibitors; 420,000 compounds, 15% hits; further: nearly all actives have a fitted effect of over 55% in size
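Chicken DT40 Tdp1-/- cells stably complemented with human TDP1 were seeded at 400 cells/well with DMSO in place of 20 nM camptothecin. After compound pinning, cells grew at least 48 hr at 37 °C; viability read by CellTiter-Glo luminescence.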
IL1B secr inh – inflammasome signaling inhibition, IL-1 beta readout; THP-1 LPS/ATP IL-1B secretion, AlphaLISA, 16 h; hits give low values; activity change, % at 57.5 µM; 360,000 compounds, 4.7% hits; in the data active means activity change below about -50%; inconclusive means mostly about -30% to -49%
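Secreted IL-1B measured by AlphaLISA bead assay after 16 h compound exposure of THP-1 cells; compounds (final up to 57.5 uM) added 1 h before LPS (250 ng/mL) and ATP (1.25 mM) stimulation; lower signal means less secretion.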
TGFb inhibitor – TGF-b pathway inhibition | HepG2 CAGA-GFP TGF-b/SMAD3 reporter, GFP fluorescence, 18 h; TGF-beta stimulated, 500 pg/mL final | Potency, µM (titrated, usually from 46.1 µM), actives largely listed as inhibitors | 410,000 compounds, 1.2% hits; further: nearly all actives have a fitted effect of over 65% in size
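Using HEPG2 CAGA-GFP reporter cells at 1000 cells/well, we pinned test compounds, stimulated with recombinant TGF-beta (500 pg/mL final) and measured total well GFP after 18 h.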
A number is an active result; . = inactive; ? = inconclusive; / = no result shown; [ ] = another dose, or the depositor's remark. Unless noted, the call rests on the fitted dose curve; in most records, active means well fitted curve in the direction sought with a large enough effect; inconclusive means small, poorly fitted or top-dose-only effect, or another doubt; inactive means no such curve, though single readings can be large; an effect the other way counts as inactive or inconclusive.

SMILES | HepG2 tox | S-ASM inh | TDP1 cell CPT | DT40 TDP1 no CPT | IL1B secr inh | TGFb inhibitor
CCCCc1n(CC(=O)c2ccc(Cl)cc2)c2ccccc2[n+]1C | . | . | 6.5µM | 6.5µM | -68 | .
Cc1ccc(NS(=O)(=O)c2cccc(C(=O)N3CCN(C(=O)c4ccco4)CC3)c2)cc1 | . | . | . | ? | . | .
Cc1ccc(C)c(N(C(=O)CNC(=O)c2ccco2)C(C(=O)NC2CCCC2)c2ccncc2)c1 (stereo not given) | . | . | . | . | . | .
COc1ccc(C(C)=NOC(=O)c2c(-c3ccccc3Cl)noc2C)cc1CN1CCOCC1 | . | / | ? | 7.3µM | ? | .
Cc1ccc(C)c(N2CCN(C(=O)CCC(=O)Nc3ccc4nc(N5CCCCC5)cc(C)c4c3)CC2)c1 | . | / | 12µM | 12µM | / | ?
CCOc1ccc(C2C(C(=O)Nc3ccc(OC)cc3)=C(C)Nc3nc(CCCO)nn32)cc1 (stereo not given) | . | / | . | . | / | .
COCCCN1C(=O)C(CC(=O)NCCCCc2ccccc2)CC(C(=O)N2CCOCC2)=C1C (stereo not given) | . | / | . | . | . | .
CCOc1ncccc1C(=O)Nc1ccc(S(=O)(=O)Nc2cc(C)nc(C)n2)cc1 | . | . | ? | . | . | .
COc1ccc(N2CCN(C(=O)c3cn(C4CCCC4)c(=O)c4c3c3ccccc3n4C)CC2)cc1 | . | . | 16µM | 16µM | . | ?
O=C1CC(c2ccc3ccccc3c2)NN1 (stereo not given) | . | . | 26µM | ? | . | ?
COc1ccc(C(=O)OCC(=O)NCC2CCCCC2)c(OC)c1 | . | . | ? | ? | . | .
CCCC(=O)Nc1ccc2c(c1)nc(CN1CCN(C(=O)OCC)CC1)n2C | . | . | . | . | . | .
CCCCC(c1nnnn1CC1CCCO1)N1CCN(c2nc3ccccc3s2)CC1 (stereo not given) | . | . | 23µM | ? | . | .
CCc1cccc(NS(=O)(=O)c2ccc3c(c2)N(CC(=O)OC)C(=O)CS3)c1 | . | / | 18.4µM | ? | / | .
Cc1ccc(Cc2nc3ccccc3nc2SCC(=O)Nc2ccc3c(c2)OCO3)cc1 | . | / | ? | ? | / | .
Cc1cccc(C2c3[nH]c4ccccc4c3CCN2C(=O)c2ocnc2C)n1 (stereo not given) | . | . | . | ? | . | .
O=C(NCCN1CCC(n2c(=O)[nH]c3ccccc32)CC1)c1ccccc1Cl | / | / | ? | ? | . | /
CCn1c(O)c(/C=N/N=C/c2ccccc2)c2ccc(C3=NNC(=O)CC3)cc21 | . | . | ? | 18.4µM | ? | .
COc1ccc(C)cc1S(=O)(=O)N(CC(=O)Nc1cc([N+](=O)[O-])ccc1C)c1ccc(C)c(C)c1 | . | . | 8.2µM | 10.3µM | . | .
Nc1ccc(-c2ncc(-c3ccccc3)o2)cc1 | . | .[11.5 µM] | . | ? | -59.4 | ?
O=C(c1cccc(Cl)c1)N(Cc1ccco1)Cc1ccccc1Cl | . | / | ? | . | / | /
C[C@H]1CN([C@@H](C)CO)C(=O)CCCn2cc(nn2)CO[C@@H]1CN(C)S(=O)(=O)c1ccc(C#N)cc1 | . | / | . | . | . | .
O=C(CSC1=NS(=O)(=O)c2cc(Cl)ccc2N1)NCCc1ccccc1 | . | . | . | . | . | .
COC(=O)CSc1cc(SCC(=O)OC)c(C#N)c(SCC(=O)OC)c1 | . | . | . | . | -113 | .
O=C(Cn1ccc2cc(S(=O)(=O)N3CCCCCC3)ccc21)NCc1cccc(Cl)c1 | . | / | ? | 18µM | / | ?
SMILES | HepG2 tox | S-ASM inh | TDP1 cell CPT | DT40 TDP1 no CPT | IL1B secr inh | TGFb inhibitor
Cc1ccsc1C(=O)N(c1nc2ccccc2s1)c1c(C)cccc1C | . | . | ? | 23µM | . | .
COc1cccc(-n2cc(C(=O)NCCCOC(C)C)c3ccccc3c2=O)c1 | . | . | . | . | . | .
O=C(Nc1ccc(Oc2cccnc2)cc1)C1CCN(Cc2cc(Cl)ccc2O)CC1 | . | . | 8.2µM | 13µM | . | 12.6µM
COc1ccc(/C=C/c2nc(C#N)c(N3CCN(c4ccccc4)CC3)o2)cc1OC | . | / | . | . | / | ?
CC(C)(C)c1ccc(S(=O)(=O)N2CCN(c3ncccn3)CC2)cc1 | . | . | . | ? | . | .
Cc1nc2ccc(C(=O)NCCCN3CCCC3=O)cn2c1N(C)C(=O)CCc1ccccc1 | . | / | . | . | . | .
CC(C)CN(CC(C)C)S(=O)(=O)c1ccc(C(=O)Nc2sc3c(c2C(N)=O)CCN(C(C)C)C3)cc1 | 11.2µM | / | 8.2µM | 9.2µM | / | .
O=C(NC1CCCCCC1)c1c2c(nc3ccccc13)CCN(Cc1ccccc1)C2 | . | . | 18.4µM | 29.1µM | . | .
CCc1cccc(C)c1NC(=O)c1cn2c3c(ccc(Cl)c3c1=O)OC(C)C2 (stereo not given) | . | / | ? | ? | / | .
COc1cc(OC)c(OC)cc1CN1CCCC(C(=O)c2ccccc2SC)C1 (stereo not given) | . | . | ? | 21µM | . | .
COc1ccc(-c2nnc(COc3ccc4ccccc4c3)o2)cc1OC | . | ? | . | ? | . | .
Nc1cc(=O)nc(SCC(=O)N2CCN(c3ccccc3)CC2)n1-c1ccc(F)cc1 | . | . | . | . | . | .
O=C(Nc1ccccc1)c1cc(C2CCCN(C(=O)c3ccc4c(c3)CCO4)C2)on1 (stereo not given) | . | / | . | . | . | .
Cc1cccc(/C=N/NC(=O)Cc2ccc(Cl)cc2)c1O | . | . | 18µM | ? | . | ?
Cc1cccc(C)c1NC(=O)CSc1nnc(-c2ccco2)c(-c2ccco2)n1 | . | . | . | . | -77 | .
CSCC[C@H](NC(=O)c1cccnc1)c1nnc2ccccn12 | . | . | . | . | . | .
COC(=O)c1ccc(Nc2cc(C)nc3ccc(C)cc23)cc1 | . | . | 14.6µM | 20.6µM | -92.6 | ?
CC(/C=C/C=C/c1ccccc1)=N/NC(=O)CNc1ccccc1C | . | . | 10µM | ? | . | .
COc1ccc2c(c1)CCC1C2=NN(/C(C)=C\C(C)=O)C1c1ccc(F)cc1 (stereo not given) | . | . | 18µM | ? | . | .
CCOc1nc2cccc(C(=O)OC(C)OC(=O)OC3CCCCC3)c2n1Cc1ccc(-c2ccccc2-c2nn[nH]n2)cc1 (stereo not given) | / | / | ? | 23µM | / | /
C#CCOCCOCCOCCNc1nc(N2CCN(C(=O)Cn3cc(CCO)nn3)CC2)nc(N2CCN(C(=O)Cn3cc(CCO)nn3)CC2)n1 | . | . | . | . | . | .
CC1=C(C(=O)OCC2CCCO2)C(c2ccccc2OC(C)C)C2=C(CC(c3ccco3)CC2=O)N1 (stereo not given) | . | . | . | ? | . | .
Cc1cc(C)nc(NC2=NCCN2C(=O)NC2CCCCC2)n1 | . | . | ? | 16.4µM | . | .
Cc1ccc(OCCCCNC(C)c2ccccc2)c(C)c1 (stereo not given) | . | . | ? | ? | -91 | ?
N#C/C(=C\c1c[nH]c2ccccc12)C(=O)Nc1ncc(Cc2ccc(Cl)cc2Cl)s1 | . | . | ? | 16µM | -61 | .
Cc1ccccc1C(=O)Nc1cccc(-c2cn3ccccc3n2)c1 | . | . | ? | ? | -80 | ?
